# Measured values from PubChem BioAssay AID1345085 (National Center for Advancing Translational Sciences (NCATS), 2018).
# Results filed as inconclusive are left out. The source made the active and inactive calls. Calls come from the whole dose curve; as a rule, active = well fitted cell-killing curve with a large enough effect; inconclusive = small, poorly fitted or top-dose-only effect, or effect the other way; inactive = no such curve, though single readings can be large or run the other way.
# Tested on: C33A
# Assay: Confirmatory qHTS for gynecologic anti-cancer compounds from libraries of approved drugs and bioactive compounds; note: nearly all actives have a fitted effect of over 55% in size
# Settings: gynecologic cancer cell panel viability, ATPlite luminescence, 48 h; series mostly up to 57.6 µM
# Procedure, shortened: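 ATPlite luminescence read-out of cell viability; IC50 from 11-point 1:3 titrations, 57.5 uM to 0.977 nM, 48 h compound exposure at 37 C, 5% CO2. Cells seeded at 1,000/well 16 h before dosing.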
# Potency is the fitted concentration of half-maximal effect.
row,SMILES,Potency
1,Nc1ccn([C@@H]2O[C@H](CO)[C@@H](O)C2(F)F)c(=O)n1,17.2 nM (active)
2,Cc1c(NC(=O)OCC2COCCN2)cn2ncnc(Nc3ccc4c(cnn4Cc4cccc(F)c4)c3)c12 (stereo not drawn),24300 nM (active)
3,O=c1[nH]c(=O)n([C@H]2C[C@H](O)[C@@H](CO)O2)cc1F,2170 nM (active)
4,Cc1[nH]c2ccccc2c1CCNCc1ccc(/C=C/C(=O)NO)cc1,243 nM (active)
5,Cc1csc(NC(=O)c2sc3nc4c(c(C(F)(F)F)c3c2N)CCC4)n1,1930 nM (active)
6,CC(C)C[C@H](NC(=O)[C@H](Cc1ccccc1)NC(=O)c1cnccn1)B(O)O,153 nM (active)
7,COc1c(C)c2c(c(O)c1C/C=C(\C)CCC(=O)OCCN1CCOCC1)C(=O)OC2,2730 nM (active)
8,CCN(CC)CCCC(C)Nc1ccnc2cc(Cl)ccc12 (stereo not drawn),inactive
9,O=C(NOC[C@H](O)CO)c1ccc(F)c(F)c1Nc1ccc(I)cc1F,inactive
10,CCCCc1nc2cc(/C=C/C(=O)NO)ccc2n1CCN(CC)CC,1530 nM (active)
11,COCCOc1nc(-c2ccc(Cl)c(Cl)c2)n(-c2ccc(NC(=O)CCl)cc2)n1,4320 nM (active)
12,CCN1C[C@H](C)n2c(c(O)c3c(=O)n(Cc4ccc(F)c(Cl)c4)nc(C(=O)NC)c32)C1=O,inactive
13,CN1C(=O)C(Cc2c[nH]c3ccccc23)NC1=S (stereo not drawn),inactive
14,Cc1cnc(Nc2ccc(OCCN3CCCC3)cc2)nc1Nc1cccc(S(=O)(=O)NC(C)(C)C)c1,inactive
15,CC(Oc1cc(-n2cnc3ccc(CN4CCN(C)CC4)cc32)sc1C(N)=O)c1ccccc1C(F)(F)F (stereo not drawn),5440 nM (active)
16,CCCC(=O)O[C@]1(C(=O)CCl)[C@@H](C)C[C@H]2[C@@H]3CCC4=CC(=O)C=C[C@]4(C)[C@@]3(F)C(=O)C[C@@]21C,inactive
17,Cc1cc(Nc2cc(N3CCN(C)CC3)nc(Sc3ccc(NC(=O)C4CC4)cc3)n2)n[nH]1,inactive

row,SMILES,Potency
1,Cc1cnc(Nc2cccc(CN3CCOCC3)c2)nc1Nc1cccc(S(=O)(=O)NC(C)(C)C)c1,24300 nM (active)
2,NC(=O)c1ccc2nc(-c3ccc(Oc4ccc(Cl)cc4)cc3)[nH]c2c1,inactive
3,Cc1nc(N)nc(N)c1-c1ccc(Cl)c(Cl)c1,172 nM (active)
4,NS(=O)(=O)c1ccc(Nc2nc(OCC3CCCCC3)c3[nH]cnc3n2)cc1,inactive
5,OC[C@H]1O[C@@H](n2cnc3c(=S)nc[nH]c32)[C@H](O)[C@@H]1O,10900 nM (active)
6,NC(=O)c1cnc(-c2ccc(C3(N)CCC3)cc2)c(-c2ccccc2)c1,19300 nM (active)
7,CCCc1nn(C)c2c(=O)[nH]c(-c3cc(S(=O)(=O)N4CCN(C)CC4)ccc3OCC)nc12,inactive
8,C#C[C@]1(O)CC[C@H]2[C@@H]3CCC4=CC(=O)CC[C@@H]4[C@H]3CC[C@@]21CC,inactive
9,COc1cc2c(Oc3ccc(-c4cnc(Nc5ccc(F)cc5)n(C)c4=O)cc3F)ccnc2cc1OCCCN1CCOCC1,inactive
10,Nc1ncnc2c1ncn2[C@@H]1O[C@H](CO)C[C@H]1O,inactive
11,COc1cc(F)c(F)c(Nc2ccc(I)cc2F)c1NS(=O)(=O)C1(CC(O)CO)CC1 (stereo not drawn),inactive
12,CCCCc1oc2ccccc2c1C(=O)c1cc(I)c(OCCN(CC)CC)c(I)c1,70800 nM (active)
13,COc1cccc2c1C(=O)c1c(O)c3c(c(O)c1C2=O)C[C@@](O)(C(=O)CO)C[C@@H]3O[C@H]1C[C@H](N)[C@H](O[C@@H]2CCCCO2)[C@H](C)O1,2430 nM (active)
14,CCCS(=O)c1ccc2nc(NC(=O)OC)[nH]c2c1 (stereo not drawn),inactive
15,Cn1c(=O)c(-c2c(Cl)cccc2Cl)cc2cnc(Nc3cccc(C(=O)O)c3)nc21,5440 nM (active)
16,O=C(O)c1ccc(Nc2ncc3c(n2)-c2ccc(Cl)cc2C(c2c(F)cccc2F)=NC3)cc1,inactive
